In PubChem BioAssay AID624052 (National Center for Advancing Translational Sciences (NCATS), 2012):
Calls of active or inactive are those of the source.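 Rule for the calls: active = IC50 at or below 10 µM; inconclusive = IC50 above 10 µM but below 20 µM; inactive = IC50 of 20 µM or more.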

The compounds below were run against Neuropeptide S receptor (Homo sapiens) (UniProt Q6W5P4) (assay: Robust Characterization of Calcium Signal Transduction Antagonists of the Neuropeptide S Receptor: SAR). Conditions: CHO-NPSR cells, NPS-induced calcium fluorescence (FDSS).
From the text: Neuropeptide S receptor (NPSR), previously known as GPR154, is a recently de-orphanized G protein coupled receptor. Its endogenous ligand is the 20 amino acids peptide Neuropeptide S (NPS). […] NPS and its receptor are found in various tissues. Specifically they are highly expressed in brain areas that have been implicated in modulation of arousal, stress and anxiety. Central administration of NPS in mice produces an unusual profile of activity by inducing wakefulness and arousal, while at the same time suppressing anxiety. Therefore, NPSR may represent a novel drug target for the treatment of sleep and anxiety disorders. To identify NPSR antagonists, we developed a cell-based assay with transfected NPS receptor. NPS can stimulate the production of cAMP as well as release intracellular calcium in Chinese hamster ovary cells stably expressing NPS receptor. This change in intracellular calcium can be detected using a calcium indicator dye on a calcium imaging plate reader system (FDSS). This particular assay uses a high density of sampling across concentration-response space to establish more confidence estimates of potency. NIH Chemical Genomics Center [NCGC] NIH Molecular Libraries Probe Production centers Network [MLPCN] MLPCN Grant: DA026210 Assay Submitter (PI): Heilig, Markus Alexander
A Chinese hamster ovary (CHO) cell line stably expressing the NPS receptor (CHO-NPSR) was obtained from Dr. Heilig lab at NIAAA and maintained in F-12 Kaighn's media (Invitrogen, Carlsbad, CA, 21127) supplemented with 10 % FBS, 100 units/ml penicillin, 100 ug/ml streptomycin and 250 ug/ml geneticin at 37C, 5% CO2 in a humidified atmosphere. Before the assay, aliquots of cells were frozen and stored at -135C. The assay was performed on a FDSS-7000 kinetic plate reader in 1536-well format. For both agonist (1-220s) and antagonist (221-400s) phases, the maximums of kinetic fluorescence responses were converted separately into text files using the instrument's software data export utility. Data for agonist response were normalized to the controls for basal activity (DMSO only) and 100% activation (NPS). Data for antagonist response were normalized to the controls for basal activity (DMSO only) and 100% inhibition (No NPS control). AC50 values were determined from concentration-response data modeled with the standard Hill equation. NPS 1536-well FDSS assay protocol: (1) Frozen CHO-NPSR cells were thaw, washed once with fresh media and resuspended in F-12 Kaighn's media supplemented with 10 % FBS, 100 units/ml penicillin and 100 ug/ml streptomycin. Cells were plated at 3 ul/well (1200 cells) to black, clear-bottom, tissue-culture treated 1536-well plates, and then cultured at 37C, 5 % CO2 for 16 to 30 hours. […]

Chain of Neuropeptide S receptor (Homo sapiens) (Q6W5P4 whole entry, looked up): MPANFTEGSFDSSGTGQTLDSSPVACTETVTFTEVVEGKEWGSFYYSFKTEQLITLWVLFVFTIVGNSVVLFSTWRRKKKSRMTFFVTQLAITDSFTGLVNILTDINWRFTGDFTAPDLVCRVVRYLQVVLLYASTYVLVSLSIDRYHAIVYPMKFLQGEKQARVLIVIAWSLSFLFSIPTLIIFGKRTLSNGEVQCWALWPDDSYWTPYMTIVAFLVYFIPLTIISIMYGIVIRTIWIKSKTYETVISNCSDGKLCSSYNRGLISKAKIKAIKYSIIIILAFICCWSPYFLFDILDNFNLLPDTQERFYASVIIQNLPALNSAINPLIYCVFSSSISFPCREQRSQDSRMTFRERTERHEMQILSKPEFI

IC50, active:
COc1ccc(C2c3c(ncn(CCN4CCOCC4)c3=N)Oc3ccc4ccccc4c32)cc1OC (centres undefined) 4940 nM
Cc1c(P(=S)(c2ccccc2)c2ccccc2)[n+]2ccccc2n1C/C=C/c1ccccc1 36.5 nM
O=C1OC(c2ccccc2)(c2ccccc2)N2CCN(C(=O)NCc3ccc(F)cc3)CC12 (centres undefined) 570 nM
CCC(C)(CCN1CCOCC1)N(Cc1cc2ccccc2n(C)c1=O)C(=O)C1CCCCC1 (centres undefined) 57.8 nM
